The values below come from PubChem BioAssay AID2284199 (EPA ToxCast).

Active and inactive are the calls of the source. The calls were made as follows: active = hit-call score of the fitted dose curve at least 0.9, where 1 is the maximum; inactive = score below 0.9.

The target in this assay is rat Vesicular Monoamine Transporter (VMAT2), Slc18a2 (gene 25549) (UniProt Q01827). In words: ERF_TW_TR_rSLC18A2: Eurofins (ERF) Radioligand Binding LeadHunter Assay for rat Vesicular Monoamine Transporter (VMAT2) Antagonism. The procedure: ERF_TW_TR_rSLC18A2 is a biochemical, single-readout assay that uses extracted gene-proteins in a cell-free assay. Measurements were taken 0.5 hour after chemical dosing in a 96-well plate. See VMAT2 Rat Vesicular Monoamine Transporter Binding (Antagonist Radioligand) Assay, Panlabs.ERF_TW_TR_rSLC18A2 is an assay component calculated from the ERF_TW_TR_rSLC18A2 assay. It is designed to measure radioligand binding using a type of binding reporter as detected by scintillation counting with radiometry technology.Data from the assay component ERF_TW_TR_rSLC18A2 was analyzed at the assay endpoint, ERF_TW_TR_rSLC18A2, in the positive analysis fitting direction relative to DMSO as the negative control and baseline of activity. Using a type of binding reporter, loss-of-signal activity can be used to understand changes in transporter binding as they relate to gene SLC18A2. To generalize the intended target to other relatable targets, this assay endpoint is annotated to the transporter intended target family, where the subfamily is vesicular transporter.
Sequence of rat Vesicular Monoamine Transporter (VMAT2), Slc18a2 (gene 25549) (Q01827 whole entry, looked up): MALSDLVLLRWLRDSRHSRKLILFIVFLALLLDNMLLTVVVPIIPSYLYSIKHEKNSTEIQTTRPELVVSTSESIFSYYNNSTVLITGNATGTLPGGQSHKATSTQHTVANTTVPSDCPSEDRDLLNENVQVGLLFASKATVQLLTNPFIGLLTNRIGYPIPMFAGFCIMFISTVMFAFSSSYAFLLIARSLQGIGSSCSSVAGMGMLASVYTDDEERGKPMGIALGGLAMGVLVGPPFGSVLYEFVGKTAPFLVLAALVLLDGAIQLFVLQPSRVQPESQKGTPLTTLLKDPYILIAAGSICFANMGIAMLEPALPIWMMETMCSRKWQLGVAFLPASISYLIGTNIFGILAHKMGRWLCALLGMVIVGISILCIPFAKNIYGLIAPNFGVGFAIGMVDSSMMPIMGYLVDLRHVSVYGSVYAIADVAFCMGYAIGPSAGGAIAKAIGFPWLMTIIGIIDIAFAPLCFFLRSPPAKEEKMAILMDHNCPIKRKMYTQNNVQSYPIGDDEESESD
This assay measures binding of [3H]Dihydrotetrabenazine to sites associated with the vesicular monoamine uptake transporter. […] Membranes are filtered and washed, the filters are then counted to determine [3H]Dihydrotetrabenazine specifically bound. […]
As for `COc1cc(CCC(=O)CC(=O)CCc2ccc(O)c(OC)c2)ccc1O`, the AC50 was 5000 nM (active). Then `O=C(/C=C/c1ccc(O)cc1)CC(=O)/C=C/c1ccc(O)cc1`, with 283 nM (active).

As usually defined, the AC50 is the concentration at which the activity in the assay is half-maximal.
